“And” between values parts separate entries of the source, which are not always exact repeats. Identical values can stand only once. About 79,000 compounds went through this panel and 15% of them were active in at least one assay; those are over-represented in the sample as a whole. The source holds several records for some structures; these can differ, active in one and inactive in another. The source made the active and inactive calls. No stated cut-off is given here; in the data, active means growth inhibition above about 70%; inactive means the rest.
Tests used:
[1] = NCI Yeast Anticancer Drug Screen. Data for the mec2-1 strain (AID 157); details: S. cerevisiae mec2-1 strain, stronger effect = higher value
Outline: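 Readout is yeast growth inhibition, normalised to vehicle-treated controls, in the mec2-1 strain exposed to compound.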

[2] = NCI Yeast Anticancer Drug Screen. Data for the rad14 strain (AID 159);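 further: 0% = growth of vehicle-treated control cultures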; details: S. cerevisiae rad14 strain growth inhibition, stronger effect = higher value
Outline: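 Growth inhibition vs vehicle controls; genetically altered yeast strain (DNA damage repair defect) treated with test compounds.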

[3] = NCI Yeast Anticancer Drug Screen. Data for the sgs1 mgt1 strain (AID 161);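 further: 0% = growth of cultures given vehicle only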; details: S. cerevisiae sgs1 mgt1 strain, stronger effect = higher value
Outline: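 Yeast cells carrying a defined DNA-repair defect were exposed to test compounds. Growth inhibition was measured relative to vehicle-treated controls.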

[4] = NCI Yeast Anticancer Drug Screen. Data for the CLN2oe strain (AID 163);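 further: 0% = growth of vehicle-only control cultures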; details: S. cerevisiae CLN2oe strain, stronger effect = higher value
Outline: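 Values reflect how much compound exposure reduced yeast growth, referenced to vehicle-exposed cells. Assay organism is a strain with a defined genetic change affecting cell-cycle control.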

[5] = NCI Yeast Anticancer Drug Screen. Data for the cln2 rad14 strain (AID 165);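 further: 0% = growth equal to vehicle treated cultures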; details: S. cerevisiae cln2 rad14 strain, stronger effect = higher value
Outline: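 Relative to vehicle controls, growth inhibition of compound-treated cln2 rad14 yeast was recorded.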

[6] = NCI Yeast Anticancer Drug Screen. Data for the bub3 strain (AID 167); details: S. cerevisiae bub3 mutant strain, stronger effect = higher value
Outline: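 Readout: yeast growth inhibition, expressed relative to vehicle-only wells. The test organism is a mutant strain from a panel with lesions in DNA repair or checkpoint genes.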

[7] = NCI Yeast Anticancer Drug Screen. Data for the wt2 strain (AID 169);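 further: 0% = growth of vehicle-treated yeast cultures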; details: S. cerevisiae wt2 strain growth inhibition, stronger effect = higher value
Outline: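 Values express reduction in yeast growth under compound treatment, referenced to vehicle-treated cells.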

[8] = NCI Yeast Anticancer Drug Screen. Data for the mlh1 strain (AID 171);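 further: 0% = growth of vehicle-treated control cultures of the same strain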; details: S. cerevisiae mlh1 strain growth inhibition, stronger effect = higher value
Outline: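 Steps: expose the defined-mutant yeast strain to compound; expose a parallel culture to vehicle; measure growth; express compound effect as inhibition relative to the vehicle culture.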

[9] = NCI Yeast Anticancer Drug Screen. Data for the sgs1 strain (AID 173);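 further: 0% = growth of vehicle-only control cultures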; details: S. cerevisiae sgs1 mutant, stronger effect = higher value
Outline: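 Treat defined-mutant yeast with compound; measure growth; calculate inhibition relative to vehicle-treated cells.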

[10] = NCI Yeast Anticancer Drug Screen. Data for the mlh1 rad18 strain (AID 175); details: S. cerevisiae mlh1 rad18 strain growth inhibition, stronger effect = higher value
Outline: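 Test agents were incubated with a yeast strain of defined genotype (DNA damage repair defect). Inhibition of growth was derived by comparison with vehicle-exposed cultures.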

[11] = NCI Yeast Anticancer Drug Screen. Data for the rad18 strain (AID 177); details: S. cerevisiae rad18 mutant growth inhibition, stronger effect = higher value
Outline: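 A genetically defined yeast mutant impaired in DNA damage repair was treated with test compounds, then its growth was measured against cultures receiving vehicle alone.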

[12] = NCI Yeast Anticancer Drug Screen. Data for the rad52 strain (AID 147);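 further: 0% = growth of vehicle-treated control cultures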; details: S. cerevisiae rad52 mutant growth inhibition, stronger effect = higher value
Outline: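 Screen used a yeast mutant impaired in DNA repair. After compound exposure, growth was measured. Values reflect inhibition compared with vehicle-treated cells.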

[13] = NCI Yeast Anticancer Drug Screen. Data for the wt1 strain (AID 149);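 further: 0% = growth of vehicle-treated wt1 cultures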; details: S. cerevisiae wt1 strain (SPY 50644) growth inhibition, stronger effect = higher value
Outline: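 Growth inhibition read against vehicle controls after compound exposure of the wt1 yeast strain.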

[14] = NCI Yeast Anticancer Drug Screen. Data for the rad50EPP+ strain (AID 151);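 further: 0% = growth of vehicle-treated control cultures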; details: S. cerevisiae rad50 mutant strain, stronger effect = higher value
Outline: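 Exposing the rad50EPP+ strain to each compound, growth was compared with vehicle-only cultures to give inhibition.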

[15] = NCI Yeast Anticancer Drug Screen. Data for the mgt1 strain (AID 153); details: S. cerevisiae mgt1 mutant growth inhibition, stronger effect = higher value
Outline: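 Genetically defined yeast (mgt1) treated with compound; inhibition of growth expressed against vehicle-treated controls.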

[16] = NCI Yeast Anticancer Drug Screen. Data for the rad50 strain (AID 155);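 further: 0% = growth of vehicle-only cultures of the same strain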; details: S. cerevisiae rad50 strain growth inhibition, stronger effect = higher value
Outline: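 Readout: growth inhibition relative to vehicle-treated cultures. Compound exposure was carried out in a genetically defined yeast strain deficient in DNA damage repair.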

[17] = at 5.0 µM (retest, dose inferred, filed as 0.5)
[18] = at 50.0 µM (retest, dose inferred, filed as 5.0)

Measured: growth inhibition

O=P(CCCCP(=O)(c1ccccc1)c1ccccc1)(c1ccccc1)c1ccccc1.[Cl][Sn]([Cl])([c]1ccccc1)[c]1ccccc1
inactive: [1]; [17] 48% | [2]; at 1.2 µM 4% | [2]; at 3.7 µM 16% | [4]; at 1.2 µM -16% | [4]; at 3.7 µM -27% | [4]; at 11.0 µM 15% | [5]; [17] 15% | [6]; at 1.2 µM 7% | [6]; at 3.7 µM -3% | [6]; [17] 67% | [6]; at 11.0 µM 50% | [7]; at 1.2 µM -51% | [7]; at 3.7 µM -35% | [7]; at 11.0 µM 43% | [8]; at 1.2 µM 3% | [8]; at 3.7 µM 9% | [9]; at 1.2 µM 0% | [9]; at 3.7 µM 15% | [9]; at 11.0 µM 68% | [11]; at 1.2 µM 3% | [11]; at 3.7 µM 16%
active: [1]; at 11.0 µM 70% | [1]; at 33.0 µM 95% | [1]; [18] 98% | [1]; at 50.0 µM 87.8% | [1]; at 100.0 µM 96% | [2]; at 11.0 µM 78% | [2]; at 33.0 µM 94% | [2]; at 100.0 µM 96% | [3]; [17] 83% | [3]; [18] 98% | [3]; at 50.0 µM 87.3% | [4]; at 33.0 µM 91% | [4]; at 100.0 µM 95% | [5]; [18] 97% | [5]; at 50.0 µM 81.8% | [6]; at 33.0 µM 93% | [6]; [18] 98% | [6]; at 50.0 µM 87.5% | [6]; at 100.0 µM 96% | [7]; at 33.0 µM 92% | [7]; at 100.0 µM 96% | [8]; at 11.0 µM 80% | [8]; at 33.0 µM 96% | [8]; at 100.0 µM 97% | [9]; at 33.0 µM 96% | [9]; at 100.0 µM 97% | [10]; [17] 84% | [10]; [18] 96% | [10]; at 50.0 µM 89.5% | [11]; at 11.0 µM 82% | [11]; at 33.0 µM 95% | [11]; at 100.0 µM 96%

O=C(O)C1C2C=CC(C2)C1c1ccccc1 (stereo unspecified)
active: [6]; at 33.0 µM 73% | [6]; [18] 93% | [6]; at 100.0 µM 85%
inactive: [12]; at 1.2 µM -1% | [12]; at 3.7 µM 0% | [12]; at 11.0 µM -2% | [12]; at 33.0 µM -3% | [12]; at 100.0 µM 5% | [13]; at 1.2 µM -3% | [13]; at 3.7 µM -1% | [13]; at 11.0 µM -3% | [13]; at 33.0 µM -9% | [13]; at 100.0 µM 1% | [14]; at 1.2 µM -6% | [14]; at 3.7 µM -8% | [14]; at 11.0 µM -6% | [14]; at 33.0 µM -5% | [14]; at 100.0 µM 0% | [15]; at 1.2 µM -1% | [15]; at 3.7 µM -1% | [15]; at 11.0 µM -4% | [15]; at 33.0 µM -5% | [15]; at 100.0 µM 2% | [16]; at 1.2 µM -1% | [16]; at 3.7 µM 26% | [16]; [17] -1% | [16]; at 11.0 µM 1% | [16]; at 33.0 µM 0% | [16]; [18] 4% | [16]; at 50.0 µM 10.9% and 4.35% | [16]; at 100.0 µM 17% | [1]; at 1.2 µM 0% | [1]; at 3.7 µM 0% | [1]; [17] -1% | [1]; at 11.0 µM 0% | [1]; at 33.0 µM -1% | [1]; [18] 3% | [1]; at 50.0 µM 1.4% and 9.7% | [1]; at 100.0 µM 9% | [2]; at 1.2 µM -5% | [2]; at 3.7 µM -7% | [2]; at 11.0 µM -10% | [2]; at 33.0 µM -11% | [2]; at 100.0 µM -4% | [3]; [17] -3% | [3]; [18] 3% | [3]; at 50.0 µM 7% and -6.6% | [4]; at 1.2 µM -4% | [4]; at 3.7 µM -10% | [4]; at 11.0 µM -4% | [4]; at 33.0 µM -6% | [4]; at 100.0 µM 5% | [5]; [17] -5% | [5]; [18] -5% | [5]; at 50.0 µM -0.2% and 0.6% | [6]; at 1.2 µM 6% | [6]; at 3.7 µM 20% | [6]; [17] 34% | [6]; at 11.0 µM 45% | [7]; at 1.2 µM -2% | [7]; at 3.7 µM 5% | [7]; at 11.0 µM -4% | [7]; at 33.0 µM -3% | [7]; at 100.0 µM 8% | [8]; at 1.2 µM -1% | [8]; at 3.7 µM 0% | [8]; at 11.0 µM 1% | [8]; at 33.0 µM 0% | [8]; at 100.0 µM 11% | [9]; at 1.2 µM -5% | [9]; at 3.7 µM -5% | [9]; at 11.0 µM -5% | [9]; at 33.0 µM 6% | [9]; at 100.0 µM 40% | [10]; [17] -3% | [10]; [18] 5% | [10]; at 50.0 µM 10.6% and 6.5%
30.1% (inactive) and 95.9% (active): [6]; at 50.0 µM
